Records with an inconclusive call do not appear. Active and inactive are the calls of the source. Unless noted, calls follow the shape of the dose curve; as a rule, active = well fitted curve in the direction sought with a large enough effect; inconclusive = small, poorly fitted or top-dose-only effect, or another doubt; inactive = no such curve, though single readings can be large; an effect the other way counts as inactive or inconclusive.

Among the data in PubChem BioAssay (NCATS) are outcome and Potency values, retold here.

The target in test [1] is Ferritin light chain (Equus caballus) (UniProt P02791). Description: qHTS Validation Assay for Identification of Novel General Anesthetics (AID 2323). Also: series mostly up to about 77 µM. Put shortly: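 Apoferritin from horse spleen (10 uM) was mixed with 1-aminoanthracene at 50% saturation in PBS, then compounds were added. After 10 min at room temperature, fluorescence was read (ex 380 nm, em 535 nm) and normalized to free-probe and complex controls.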

Test [2] deals with ATP-dependent DNA helicase Q1 (Homo sapiens) (UniProt P46063). The test can be described thus: qHTS Validation Assay for Inhibitors of RecQ-Like Dna Helicase 1 (RECQ1) (AID 2353). Also: potency is read from the fitted curve at half-maximal effect. Put shortly:
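RECQ1T1 50 nM; forked duplex (20 bp + 30-nt ss tails) 200 nM, ATP 2 mM final; pH 8.0, 2 mM MgCl2, 2.5 ug/ml poly(dI-dC); 15 min compound preincubation; discontinuous kinetic read over 2 h at RT.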

Test [3] addresses RecQ-like DNA helicase BLM (Homo sapiens) (UniProt P54132). The test can be described thus: qHTS Validation Assay for Inhibitors of Bloom's syndrome helicase (BLM) (AID 2364). Also: potency is read from the fitted curve at half-maximal effect. Put shortly:
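BLM 50 nM in 25 mM Tris-HCl pH 8.0, 5 mM NaCl, 2 mM MgCl2, 1 mM DTT, 0.01% Tween-20, 2.5 ug/ml poly(dI-dC); 15 min cpd preinc, RT. Start: 200 nM forked DNA + 2 mM ATP (final). TAMRA read, 2 reads 2 h apart.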
In general terms: qHTS replaces the single test concentration by a dilution series.

Test [4] in a line: Cytometric Cell-Based qHTS for Inhibitors of the mTORC1 Signaling Pathway in MEF (Tsc2-/-, p53-/-) Cells (AID 2660).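 Also: Tsc2 and p53 null MEFs carrying empty vector with compound for 24 h; percent of cells above a phospho-rpS6 to PI ratio cutoff in each well; series mostly up to about 38 µM.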 The procedure, abridged: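 Immunofluorescence qHTS of rpS6 Ser235/236 phosphorylation: MEFs (Tsc2-/-, p53-/-) treated 24 h, 37 C, in DMEM + 10% FBS. Alexa-488 signal normalized to PI count, referenced to rapamycin (7.5 nM) and DMSO; PI cell number recorded for viability.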

A short description of test [5]: High Content Imaging Cell-Based qHTS for Inhibitors of the mTORC1 Signaling Pathway in MEF (Tsc2-/-, p53-/-) Cells (AID 2666).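 Also: percent of cells scored positive for phospho-rpS6 Ser235/236 immunostaining by imaging.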 Also: potency is read from the fitted curve at half-maximal effect. The procedure, abridged: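 Inhibition of rpS6 phosphorylation is measured by immunofluorescence imaging in empty-vector Tsc2-/-, p53-/- mouse embryonic fibroblasts after 24 hrs compound exposure at 37 degree Celsius. Results are reported as % positive cells per well.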

Test [6] is described as follows: High Content Imaging Cell-Based qHTS for Inhibitors of the mTORC1 Signaling Pathway in MEF Cells (AID 2667). Also: potency is read from the fitted curve at half-maximal effect. Put shortly: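 Fixed-cell imaging of phospho-S6 (Ser235/236, Alexa-488) after 24 hrs of compound treatment at 37 degree Celsius. Signal was normalized to Hoechst, and thresholds from the highest and lowest wells split cells into % active versus % non-active.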

A short description of test [7]: Cytometry Cell-Based qHTS for Inhibitors of the mTORC1 Signaling Pathway in MEF cells (AID 2668).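 Also: Tsc2-/- p53-/- mouse embryonic fibroblasts stably re-expressing wild-type Tsc2; percent cells positive for phospho-rpS6 Ser235/236 relative to propidium iodide stain; series mostly up to about 38 µM.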 Put shortly: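 Pathway inhibition in WT Tsc2-rescued Tsc2-/-, p53-/- MEFs is measured as the Alexa-488 phospho-rpS6 to propidium iodide intensity ratio after 24 hrs of compound at 37 degree Celsius. PI-stained cell number gives viability.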
Test [8] in a line: Validation screen for small molecules that induce DNA re-replication in MCF 10A normal breast cells (AID 463097). Also: nearly all actives have a fitted effect of over 60% in size. Put shortly: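 DNA re-replication was detected as a rise in nuclei with elevated Hoechst fluorescence after a 48 hr compound exposure of MCF 10A cells at 37 C.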
In test [9] the target is Ubiquitin carboxyl-terminal hydrolase 2 (Homo sapiens) (UniProt O75604). The test can be described thus: qHTS Validation Assay for Inhibitors of Ubiquitin-specific Protease USP2a Using CHOP2 as the Reporter (AID 463106). Put shortly:
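Inhibition is expressed relative to NEM as the full-inhibition control, with concentration-response curves classed by fit quality, magnitude and activity. Enzyme (USP2 core, 10nM) meets 25nM Ub-CHOP2 after compound preincubation; readings are taken at 60min.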

Test [10] addresses DNA polymerase III PolC-type (Bacillus subtilis (strain 168)) (UniProt P13267). The test can be described thus: qHTS Validation Assay for the Inhibitors of DNA Replication in Gram-Positive Bacteria (AID 485295). Also: potency is read from the fitted curve at half-maximal effect. Put shortly:
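Primed replication of single-stranded M13Gori by a four-protein B. subtilis holoenzyme is measured at room temperature. Double-stranded product is quantified by PicoGreen fluorescence after an EDTA stop; inhibition is scaled between DMSO and EDTA controls.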

The target of test [11] is Tumor susceptibility gene 101 protein (Homo sapiens) (UniProt Q99816). The test can be described thus: qHTS Validation Assay for Iinhibitors of HIV-1 Budding by Blocking the Interaction of PTAP/TSG101 (AID 485342; calls by dose curve). Put shortly:
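Fluorescence anisotropy measured PTAP-Tsg101 interaction. Final concentrations were 10 uM protein domain and 50 nM labeled peptide, equilibrated 20 min at room temperature.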

The nature of test [12]: qHTS Validation Assay to Find Inhibitors of Chronic Active B-Cell Receptor Signaling (AID 485345; active = well fitted curve in the direction sought with a large enough effect in the main read-out, with a control signal flat, not every such curve was filed as active). Put shortly: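 TMD8 ABC-DLBCL cells with dox-inducible green luciferase–IκBα fusion and red native luciferase; compounds 46 uM–3 nM, 4 h at 37C with doxycycline in 0.5% FBS IMDM. Green/red ratio normalized to basal and 10 uM MG-132.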
Test [13] has as its target Beta-2 adrenergic receptor (Homo sapiens) (UniProt P07550). The test can be described thus: qHTS validation assay of beta-arrestin-biased ligands of beta2-adrenergic receptor (AID 485366). Put shortly: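 Agonism was measured as beta-arrestin recruitment to recombinant beta2-AR, releasing tTA to drive luciferase. Cells were exposed for 18 hr at 37 degrees C to a series up to 46 microM. %Activity from corrected luminescence gave concentration-response curves.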

Test [14] is described as follows: Quantitative high throughput screen for delayed death inhibitors of the malarial parasite plastid, 96 hour incubation (AID 488745). Also: nearly all actives have a fitted effect of over 70% in size. Also: potency is read from the fitted curve at half-maximal effect. Put shortly:
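Luciferase-expressing P. falciparum, infected RBCs 2% Hct/0.1% parasitemia (final); 96 h cpd exposure, 37 C, 5% CO2; RPMI 1640 + 0.5% Albumax, bicarbonate, gentamycin. Readout: luminescence loss = growth inhibition.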

A short description of test [15]: Quantitative high throughput screen for delayed death inhibitors of the malarial parasite plastid, 48 hour incubation (AID 488752). Also: nearly all actives have a fitted effect of over 65% in size. Also: potency is read from the fitted curve at half-maximal effect. The procedure, abridged:
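Luciferase-expressing P. falciparum in RBCs, 2% Hct, 0.1% parasitemia final; RPMI 1640 + 0.5% Albumax; 48 h, 37 C, 5% CO2; luminescence readout, signal drop = growth inhibition.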

Test [16] has as its target Thioredoxin reductase 1, cytoplasmic (Rattus norvegicus) (UniProt O89049). Description: qHTS Assay for Substrates of Mammalian Selenoprotein Thioredoxin Reductase 1 (TrxR1) (AID 488772).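 Also: series mostly up to about 57 µM; a drop in NADPH fluorescence below the no-compound background marks a TrxR1 substrate.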 Put shortly: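 In this dual-purpose format, potential substrates are identified from the first fluorescence read after selenite addition, not from the 8-minute delta. Rat enzyme is preincubated with NADPH and then with compound at ~22 deg C.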

Test [17] shares this target. Description: qHTS Assay for Inhibitors of Mammalian Selenoprotein Thioredoxin Reductase 1 (TrxR1) (AID 488773).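 Also: drop in NADPH fluorescence over an 8 min run after selenite addition; series mostly up to about 57 µM; nearly all actives have a fitted effect of over 40% in size.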 Particulars: Potency: inhibition. Put shortly:
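Inhibition is scored from the loss of NADPH fluorescence between first and last reads of an 8-min kinetic run. Selenite (400 uM) was the substrate, added after 15 min compound preincubation at room temperature.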

Test [18] addresses Flap endonuclease 1 (Homo sapiens) (UniProt P39748). Description: qHTS Validation Assay for the Inhibitors of Human Flap endonuclease 1 (FEN1) (AID 488816). Also: potency is read from the fitted curve at half-maximal effect. Put shortly:
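Steps: add FEN1 (10 nM reagent) or buffer only; pin compounds; hold 15 min at room temperature; start with substrate, 50 nM final; read at 0 and 15 min; correct, normalize and fit a four-parameter Hill curve.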

Test [19] concerns the target M-phase phosphoprotein 8 (Homo sapiens) (UniProt Q99549). Description: qHTS Validation Assay for Inhibitors for MPP8 Chromodomain Interactions with Methylated Histone Tails (AID 488949).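 Also: AlphaScreen signal from MPP8 chromodomain bound to biotinylated H3K9me3 peptide; top concentration of the series differs between compounds; nearly all actives have a fitted effect of over 55% in size.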 The procedure, abridged: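 Disruption of the preformed MPP8–trimethyl-H3K9 peptide complex (both 50 nM, 30 min, RT) is measured after 30 min compound exposure, using AlphaScreen proximity beads; aurintricarboxylic acid titration serves as plate control.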

Test [20] deals with ATP-dependent 6-phosphofructokinase (Trypanosoma brucei brucei) (UniProt O15648). Description: qHTS Validation Assay to Find Inhibitors of T. brucei phosphofructokinase (AID 485368). Conditions: outcome: dose series up to 57.5 µM. Put shortly:
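ADP-Glo luminescence, two-step: residual ATP depleted, then ADP converted to ATP for luciferase. Enzyme 1.25 nM, F6P 0.5 mM, ATP 0.1 mM, pH 8.0 TEA buffer, 45 min RT. Curves fitted and classed by quality and efficacy.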

Sequence of ATP-dependent DNA helicase Q1 (Homo sapiens) (P46063 whole entry, looked up): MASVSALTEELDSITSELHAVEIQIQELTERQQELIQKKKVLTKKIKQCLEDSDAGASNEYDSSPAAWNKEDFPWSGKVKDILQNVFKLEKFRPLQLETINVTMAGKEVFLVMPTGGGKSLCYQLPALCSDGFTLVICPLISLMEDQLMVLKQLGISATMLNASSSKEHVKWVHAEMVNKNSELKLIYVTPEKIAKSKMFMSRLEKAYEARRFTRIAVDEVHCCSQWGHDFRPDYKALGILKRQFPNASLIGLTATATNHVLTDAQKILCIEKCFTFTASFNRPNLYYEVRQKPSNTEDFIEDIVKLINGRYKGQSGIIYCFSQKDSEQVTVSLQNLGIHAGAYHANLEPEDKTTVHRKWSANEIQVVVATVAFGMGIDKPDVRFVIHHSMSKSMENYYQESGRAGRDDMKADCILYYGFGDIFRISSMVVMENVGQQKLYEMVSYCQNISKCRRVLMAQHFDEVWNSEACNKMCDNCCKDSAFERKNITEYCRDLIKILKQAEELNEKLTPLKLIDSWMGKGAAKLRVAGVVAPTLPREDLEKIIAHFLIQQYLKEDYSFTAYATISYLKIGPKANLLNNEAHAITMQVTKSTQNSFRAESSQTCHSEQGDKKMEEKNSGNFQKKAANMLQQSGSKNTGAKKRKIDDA
Sequence of M-phase phosphoprotein 8 (Homo sapiens) (Q99549 whole entry, looked up): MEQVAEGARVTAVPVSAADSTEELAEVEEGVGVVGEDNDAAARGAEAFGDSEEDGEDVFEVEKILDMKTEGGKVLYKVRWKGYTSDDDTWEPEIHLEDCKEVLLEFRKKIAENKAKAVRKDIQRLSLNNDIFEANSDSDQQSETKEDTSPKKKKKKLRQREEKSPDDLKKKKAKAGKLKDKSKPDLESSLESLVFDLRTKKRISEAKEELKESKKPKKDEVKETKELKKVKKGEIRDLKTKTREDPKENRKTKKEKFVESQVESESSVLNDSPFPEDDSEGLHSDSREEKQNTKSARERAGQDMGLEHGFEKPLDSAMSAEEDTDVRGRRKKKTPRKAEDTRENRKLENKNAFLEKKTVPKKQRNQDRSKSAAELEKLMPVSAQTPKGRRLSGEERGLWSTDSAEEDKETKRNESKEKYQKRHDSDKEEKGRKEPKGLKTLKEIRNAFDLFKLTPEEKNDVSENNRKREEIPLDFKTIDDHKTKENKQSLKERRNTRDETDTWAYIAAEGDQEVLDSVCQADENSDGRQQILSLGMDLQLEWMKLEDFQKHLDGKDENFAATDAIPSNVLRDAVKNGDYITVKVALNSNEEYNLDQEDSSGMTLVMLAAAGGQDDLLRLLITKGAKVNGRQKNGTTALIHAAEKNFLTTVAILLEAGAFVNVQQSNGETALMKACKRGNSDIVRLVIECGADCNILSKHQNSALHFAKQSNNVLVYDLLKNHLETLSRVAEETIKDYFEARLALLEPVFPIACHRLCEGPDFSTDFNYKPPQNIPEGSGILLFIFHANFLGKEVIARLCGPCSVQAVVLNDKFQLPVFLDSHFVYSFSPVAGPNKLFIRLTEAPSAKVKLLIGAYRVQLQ
Sequence of Beta-2 adrenergic receptor (Homo sapiens) (P07550 whole entry, looked up): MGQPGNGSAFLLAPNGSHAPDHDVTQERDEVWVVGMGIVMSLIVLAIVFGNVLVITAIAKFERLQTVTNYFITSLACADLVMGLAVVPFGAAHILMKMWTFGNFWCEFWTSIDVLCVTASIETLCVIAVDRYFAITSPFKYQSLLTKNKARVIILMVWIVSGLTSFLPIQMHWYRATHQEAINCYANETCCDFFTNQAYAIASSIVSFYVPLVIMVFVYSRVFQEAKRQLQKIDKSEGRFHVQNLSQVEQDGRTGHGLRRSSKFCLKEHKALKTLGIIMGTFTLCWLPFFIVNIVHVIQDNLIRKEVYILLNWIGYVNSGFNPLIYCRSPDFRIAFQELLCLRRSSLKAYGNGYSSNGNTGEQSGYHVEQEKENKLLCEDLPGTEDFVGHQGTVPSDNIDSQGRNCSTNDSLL
Sequence of Flap endonuclease 1 (Homo sapiens) (P39748 whole entry, looked up): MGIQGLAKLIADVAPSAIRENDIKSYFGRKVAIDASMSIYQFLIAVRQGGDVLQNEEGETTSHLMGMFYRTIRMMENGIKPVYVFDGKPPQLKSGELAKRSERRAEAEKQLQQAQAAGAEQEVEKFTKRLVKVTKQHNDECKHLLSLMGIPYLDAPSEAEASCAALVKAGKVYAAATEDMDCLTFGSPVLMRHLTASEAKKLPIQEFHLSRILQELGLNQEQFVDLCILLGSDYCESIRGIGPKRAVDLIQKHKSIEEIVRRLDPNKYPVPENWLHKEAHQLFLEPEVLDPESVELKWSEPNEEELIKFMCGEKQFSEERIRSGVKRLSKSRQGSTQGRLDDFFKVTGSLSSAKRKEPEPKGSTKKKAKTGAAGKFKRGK
Sequence of Thioredoxin reductase 1, cytoplasmic (Rattus norvegicus) (O89049 whole entry, looked up): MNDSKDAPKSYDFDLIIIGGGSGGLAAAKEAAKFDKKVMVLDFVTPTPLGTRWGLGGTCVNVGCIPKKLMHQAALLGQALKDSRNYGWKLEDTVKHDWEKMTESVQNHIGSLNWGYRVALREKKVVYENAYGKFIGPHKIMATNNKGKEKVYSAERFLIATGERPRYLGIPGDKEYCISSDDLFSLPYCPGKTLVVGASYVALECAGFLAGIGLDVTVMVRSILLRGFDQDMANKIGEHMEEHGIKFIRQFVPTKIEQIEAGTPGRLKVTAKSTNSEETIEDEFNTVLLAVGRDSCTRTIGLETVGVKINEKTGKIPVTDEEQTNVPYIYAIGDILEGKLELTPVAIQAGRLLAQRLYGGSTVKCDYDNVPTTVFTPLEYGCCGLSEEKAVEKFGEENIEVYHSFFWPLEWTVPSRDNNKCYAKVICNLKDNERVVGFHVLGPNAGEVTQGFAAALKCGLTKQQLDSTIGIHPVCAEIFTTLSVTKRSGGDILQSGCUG
Sequence of Tumor susceptibility gene 101 protein (Homo sapiens) (Q99816 whole entry, looked up, the tested form may be a part): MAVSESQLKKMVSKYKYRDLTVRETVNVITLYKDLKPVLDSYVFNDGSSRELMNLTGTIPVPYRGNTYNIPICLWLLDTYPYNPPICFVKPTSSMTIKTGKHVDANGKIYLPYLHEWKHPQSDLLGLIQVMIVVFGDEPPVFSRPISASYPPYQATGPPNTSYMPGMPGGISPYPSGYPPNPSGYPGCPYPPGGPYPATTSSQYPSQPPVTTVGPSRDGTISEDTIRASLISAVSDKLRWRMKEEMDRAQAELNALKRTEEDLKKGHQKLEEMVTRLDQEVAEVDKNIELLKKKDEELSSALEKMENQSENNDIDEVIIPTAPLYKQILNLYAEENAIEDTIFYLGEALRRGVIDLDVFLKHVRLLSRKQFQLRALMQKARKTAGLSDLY
Sequence of Ubiquitin carboxyl-terminal hydrolase 2 (Homo sapiens) (O75604 whole entry, looked up): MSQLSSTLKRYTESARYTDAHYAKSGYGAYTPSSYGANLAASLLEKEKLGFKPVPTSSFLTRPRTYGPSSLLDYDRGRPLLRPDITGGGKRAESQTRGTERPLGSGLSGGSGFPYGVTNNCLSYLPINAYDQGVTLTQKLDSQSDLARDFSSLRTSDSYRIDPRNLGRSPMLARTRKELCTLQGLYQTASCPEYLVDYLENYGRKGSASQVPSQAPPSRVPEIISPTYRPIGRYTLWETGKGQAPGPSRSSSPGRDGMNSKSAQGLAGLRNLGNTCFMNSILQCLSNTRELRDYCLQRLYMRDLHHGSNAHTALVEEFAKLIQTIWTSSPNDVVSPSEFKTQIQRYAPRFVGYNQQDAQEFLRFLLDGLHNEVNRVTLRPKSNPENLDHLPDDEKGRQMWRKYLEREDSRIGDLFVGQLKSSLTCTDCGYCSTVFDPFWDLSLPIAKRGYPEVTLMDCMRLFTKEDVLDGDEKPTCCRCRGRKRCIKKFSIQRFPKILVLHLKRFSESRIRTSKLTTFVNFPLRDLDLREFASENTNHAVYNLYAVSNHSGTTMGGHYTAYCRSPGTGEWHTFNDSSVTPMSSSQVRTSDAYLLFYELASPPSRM
Sequence of Ferritin light chain (Equus caballus) (P02791 2-175 limits assumed): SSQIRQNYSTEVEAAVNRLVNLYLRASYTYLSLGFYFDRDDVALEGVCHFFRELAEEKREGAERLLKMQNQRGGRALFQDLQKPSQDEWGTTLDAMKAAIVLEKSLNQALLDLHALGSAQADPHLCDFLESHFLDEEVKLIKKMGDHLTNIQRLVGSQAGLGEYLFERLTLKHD
Sequence of ATP-dependent 6-phosphofructokinase (Trypanosoma brucei brucei) (O15648 whole entry, looked up): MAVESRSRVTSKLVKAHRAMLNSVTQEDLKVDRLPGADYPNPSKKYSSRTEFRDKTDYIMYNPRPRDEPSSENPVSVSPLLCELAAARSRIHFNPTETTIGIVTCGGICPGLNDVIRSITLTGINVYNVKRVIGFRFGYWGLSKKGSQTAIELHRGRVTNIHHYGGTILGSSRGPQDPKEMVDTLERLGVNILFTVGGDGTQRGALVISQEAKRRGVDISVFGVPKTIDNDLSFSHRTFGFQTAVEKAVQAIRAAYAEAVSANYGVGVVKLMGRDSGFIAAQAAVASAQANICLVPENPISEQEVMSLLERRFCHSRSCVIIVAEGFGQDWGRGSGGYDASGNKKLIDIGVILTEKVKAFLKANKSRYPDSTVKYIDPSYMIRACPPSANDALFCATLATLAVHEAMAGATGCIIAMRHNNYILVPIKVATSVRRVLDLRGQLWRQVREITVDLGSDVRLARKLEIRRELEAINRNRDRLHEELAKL

On to `Cc1ccc(S(=O)(=O)NC(=O)NN2CCCCCC2)cc1`, for which the result in test [1], in [4], in [9], in test [11], in test [13] and in test [16] was inactive. For the same molecule, the Potency entry in [2], in test [3], in [5], in test [6], in test [7] and in test [8] was “inactive” throughout. Further, the Potency entry in test [10], in [12], in test [14], in test [15], in test [17] and in [18] was “inactive” each time. The Potency entry in test [19] was “inactive”.

With `CC(=O)[C@]1(O)Cc2c(O)c3c(c(O)c2[C@@H](O[C@H]2C[C@H](N)[C@H](O)[C@H](C)O2)C1)C(=O)c1ccccc1C3=O`, the call in [1], in test [13] and in test [16] was inactive. Moreover, the Potency in test [2] is 11.2 µM (active); in test [3], 12.6 µM (active); in test [5], 2.33 µM (active); in [6], 414 nM (active); in [10], 1.06 µM (active); in test [14], 3.29 µM (active). The Potency in [15] was 3.7 µM (active); in [18] it was 26.7 µM (active). Also, in test [8], the Potency entry was “inactive”.

Take `CCN(CC)CCNC(=O)c1ccc(NC(C)=O)cc1`: the molecule was classed as inactive in [1], in [4], in test [9], in test [11], in test [13] and in test [20]. Moreover, the outcome in [16] was inactive. In addition, the Potency result in test [2], in [5], in [6], in test [7], in [8] and in test [10] was “inactive” in each case. The Potency entry in test [12], in test [14], in test [15], in [17], in test [18] and in test [19] was “inactive” in each case.

In the case of `CNC1(C)C2CCC(C2)C1(C)C` (configuration not stated), the call in test [1], in [4], in [9], in [11], in [13] and in test [16] was inactive. The Potency entry in test [2], in [3], in test [5], in test [6], in test [7] and in [8] was “inactive” throughout. For the same molecule, the Potency entry in [12], in [14], in [15], in test [17] and in [18] was “inactive” in each case.

Regarding `Nc1c2c(nc3ccccc13)CCCC2O` (configuration not stated), the outcome in [1], in [4], in test [9], in test [11], in [13] and in [16] was inactive. Besides, the Potency entry in test [2], in [3], in test [5], in test [6], in test [7] and in test [8] was “inactive” each time. The Potency entry in [10], in test [12], in test [14], in test [15], in test [17] and in test [18] was “inactive” throughout.

Consider `COc1ccc(CCN(C)CCCC(C#N)(c2cc(OC)c(OC)c(OC)c2)C(C)C)cc1OC` (configuration not stated), for which the molecule was classed as inactive in [1], in test [4], in test [9], in test [11] and in test [16]. The Potency entry in test [2], in [3], in test [5], in [6], in test [7] and in [8] was “inactive” throughout. Further, the Potency result in test [17], in test [18] and in test [19] was “inactive” throughout. The Potency is 11.7 µM (active) in test [14] and 8.28 µM (active) in test [15].

`C[N+](C)(C)CCOC(N)=O`: the result in test [1], in test [4], in [9], in test [11] and in test [13] was inactive. Besides, the Potency entry in [2], in test [5], in [6], in test [7], in test [8] and in test [10] was “inactive” each time. The Potency entry in test [12], in test [14], in [15], in [17], in test [18] and in test [19] was “inactive” each time.

Turning to `NC(Cc1ccc(Cl)cc1)C(=O)O` (configuration not stated), the call in test [1], in [4], in [9], in test [11], in [13] and in test [20] was inactive. In addition, the result in [16] was inactive. The Potency entry in test [2], in test [5], in test [6], in [7], in test [8] and in [10] was “inactive” throughout. Further, the Potency result in test [12], in [14], in test [15], in test [17], in [18] and in test [19] was “inactive” in each case.
